USP2a block – qHTS Assay for Inhibitors of Ubiquitin-specific Protease USP2a Using CHOP2 as the Reporter | AID 463254, 2010 | hit rate 0.01% among 330,000 | Ubiquitin carboxyl-terminal hydrolase 2 (Homo sapiens), O75604 | Potency, µM (doses to about 38.3 µM), for inactives: top-dose activity change, negative = inhibition, most hits filed as inhibitors | USP2 core, Ub-CHOP2 coupled fluorogenic reporter, 485/531;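 further: potency means the concentration at half of the fitted maximal effect; plate controls were DMSO wells for no effect and full inhibition by NEM control for full effect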
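Deubiquitinase activity read as fluorescence (485/531 nm) after Ub-CHOP2 cleavage activates the enterokinase reporter on its substrate; USP2 core 10nM, Ub-CHOP2 and substrate 25nM each, 30min compound preincubation then 60min RT; data normalized to NEM, curves fitted.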
USP1 inh – Inhibitors of USP1/UAF1: Primary Screen; Ubiquitin carboxyl-terminal hydrolase 1 (Homo sapiens), O94782; recombinant USP1/UAF1, Ub-Rhodamine cleavage fluorescence; Potency, µM (highest dose often 57.1 µM), inactives show top-dose activity change, negative = inhibition, usual class: inhibitors; hit rate 0.23% among 390,000; AID 743255, 2014; further: potency means the concentration at half of the fitted maximal effect; on the % scale 0 is the no-effect control and ±100 the full control effect; nearly all actives have a fitted effect of over 60% in size
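USP1/UAF1 complex (1 nM) preincubated 15 min at room temperature with compound, then Ub-Rho substrate (150 nM final) added. Kinetic fluorescence at 480/540 nm over 6 reads at 60 s intervals; 50 mM HEPES pH 7.8, 0.5 mM EDTA, 0.1 mg/ml BSA, 1 mM TCEP, 0.01% Tween-20.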
PLK1 PBD inh – qHTS for Inhibitors of PLK1-PDB (polo-like kinase 1 - polo-box domain): Primary Screen | Plk1 PBD binding of FITC phosphopeptide, fluorescence polarization | Potency, µM, inactives show max response, negative = inhibition, usual class: inhibitors | hit rate 2.8% among 360,000 | AID 720504, 2013; further: potency means the concentration at half of the fitted maximal effect; series mostly up to about 57 µM; on the % scale 0 is the no-effect control and ±100 the full control effect; nearly all actives have a fitted effect of over 65% in size
PI5P4Ka inh – qHTS for Inhibitors of phosphatidylinositol 5-phosphate 4-kinase (PI5P4K). PI5P4Kalpha enzyme, ADP-Glo luminescence, 60 min; stronger effect = lower value. max response, %. hit rate 1.2% among 330,000. AID 652105, 2013; active means max response of -50% or lower; inconclusive means between -30% and -50%; inactive means -30% or higher; further: value at the top dose of about 77 µM; on the % scale 0 is the no-effect control and ±100 the full control effect
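Single end-point luminescence (ADP-Glo) quantified ADP from PI5P4Kalpha turnover; ATP 5 microM final, 1 h at RT, 0.1% CHAPS and 0.28 mM EGTA in HEPES pH 7.4.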
WRN helicase inh-1 – qHTS for Inhibitors of WRN Helicase. Bifunctional 3'-5' exonuclease/ATP-dependent helicase WRN (Homo sapiens), Q14191. WRN helicase unwinding, fluorescent forked duplex, kinetic. Potency, µM (highest dose often 114 µM), without a hit: top-dose activity change, negative = inhibition, usual class: inhibitors. hit rate 0.46% among 360,000. AID 651768, 2012; further: potency means the concentration at half of the fitted maximal effect; on the % scale 0 is the no-effect control and ±100 the full control effect; nearly all actives have a fitted effect of over 55% in size
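WRN at 20 nM final was preincubated with compound for 15 min at room temperature; reaction started with 100 nM forked duplex oligonucleotide carrying fluorophore and quencher plus 2 mM ATP (final). Unwinding followed kinetically by red fluorescence (ex 525/em 598 nm).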
WRN helicase inh-2 – qHTS for Inhibitors of WRN Helicase: Confirmatory Assay for Cherry-picked Compounds | shares compounds with WRN helicase inh-1 | WRN helicase DNA unwinding, fluorescence kinetic | Potency, µM (series often up to 57.1 µM), for the others: at the top dose activity, negative = inhibition, most hits filed as inhibitors | hit rate 63% among 610 | AID 720497, 2013; further: potency means the concentration at half of the fitted maximal effect; nearly all actives have a fitted effect of over 65% in size
TO displacement – qHTS for Inhibitors of WRN Helicase: Thiazole Orange DNA Binding Counterscreen. hit rate 10% among 610. thiazole orange DNA binding displacement, fluorescence. AID 720499, 2013. Potency, µM (titrated, usually from 57.1 µM), without a hit: at the highest dose activity change, negative = inhibition, most hits filed as inhibitors. shares compounds with WRN helicase inh-1;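 further: drop in dye fluorescence marks compound binding to DNA; potency means the concentration at half of the fitted maximal effect; on the % scale 0 is the no-effect control and ±100 the full control effect; nearly all actives have a fitted effect of over 60% in size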
BLM counter – qHTS for Inhibitors of WRN Helicase: BLM Helicase Counterscreen for WRN Inhibitors | Recombinant BLM helicase DNA unwinding, red fluorescence | hit rate 60% among 610 | shares compounds with WRN helicase inh-1 | Potency, µM (series often up to 57.1 µM), for the others: at the highest dose activity change, negative = inhibition, actives largely listed as inhibitors | AID 720503, 2013; further: potency means the concentration at half of the fitted maximal effect; nearly all actives have a fitted effect of over 60% in size
The depositor's hits bear a star; ? = inconclusive; / = no result given; ! = repeats disagree; [ ] = dose if it differs, or a comment. Shown are actives, neighbours in structure and some others; about 3.3% of the full set was active somewhere. Unless noted, the call rests on the fitted dose curve; in most records, active means well fitted curve in the direction sought with a large enough effect; inconclusive means small, poorly fitted or top-dose-only effect, or another doubt; inactive means no such curve, though single readings can be large; an effect the other way counts as inactive or inconclusive.

SMILES	USP2a block	USP1 inh	PLK1 PBD inh	PI5P4Ka inh	WRN helicase inh-1	WRN helicase inh-2	BLM counter	others
C[n+]1c2cc(N)ccc2cc2ccc(N)cc21	/	4µM*!	0.67µM*	?	18µM*	11µM*	12µM*
Cc1ccc2c(c1)Oc1ccccc1N=C2	/	-7%	-11%	-2	3%	/	/
Cc1ccc(OC(=O)N(C)C[C@H]2OCc3cnnn3CCCC(=O)N([C@H](C)CO)C[C@@H]2C)cc1	/	0%	-21%	0	-1%	/	/
CCC(C)N1C(=O)/C(=C\c2cnc(N(C)C)nc2)C(=O)NC1=S (configuration not stated)	3%	-1%	6.7µM*	-57*	50µM*	-6%	-18%	TO displacement=7%
CN(Cc1cccc(-c2ccncc2)c1)C(=O)Oc1ccccc1Cc1ccccc1	/	/	-7%	3	-8%	/	/
COc1ccc(CCn2c(NN=C3CCCCC3)nc3c2c(=O)[nH]c(=O)n3C)cc1	-5%	-24%	?	?	-5%	/	/
CSc1ccc(C(=O)C2CCCN(Cc3cccnc3)C2)cc1 (configuration not stated)	3%	-6%	-20%	-1	5%	/	/
CC1=NN=C(c2ccc(N)cc2)c2cc3c(cc2C1)OCO3	6%	0%	-2%	-6	-8%	/	/
CCN1CCN(C(=O)COc2ccc3oc4c(c3c2)CCCC4)CC1	3%	-17%	-5%	-8	8%	/	/
CN1C(=O)/C(=C/C=C/c2ccco2)C(=O)NC1=S	16%	?	?	-90*	35µM*	15µM*	8.6µM*	TO displacement=31%
CSc1ccc(C(=O)C2CCCN(Cc3cc4ccccc4[nH]3)C2)cc1 (configuration not stated)	-3%	-8%	30µM*	-21	-6%	/	/
CCSc1nnc(NC(=O)c2cccn(Cc3ccccc3Cl)c2=O)s1	/	-13%	/	/	/	/	/
COc1cc(C=C2C(=O)NC(=O)NC2=O)ccc1OS(=O)(=O)c1ccccc1[N+](=O)[O-]	7%	-18%	2.7µM*	-67*	28µM*	-20%	-4%	TO displacement=-10%
C#CCOc1ccc(OC)cc1C(c1c(C)[nH][nH]c1=O)c1c(C)[nH][nH]c1=O	1%	-3%	21µM*	-3	-6%	/	/
Cc1ccc(OCCOc2cccc(C=C3C(=O)NC(=O)NC3=O)c2)c(C)c1	0%	?	5.3µM*	-62*	35µM*	?	27µM*	TO displacement=-23%
O=C(O)CC1OCC=C2CN3CCC45c6ccccc6NC4C1C2CC35 (configuration not stated)	-7%	7%	-5%	-5	-6%	/	/
CN(C)CC(C(=O)Cc1ccccc1)c1ccccc1 (configuration not stated)	/	-16%	-9%	2	45µM*	0.3µM*	?	TO displacement=3%
CC(C)c1ccc(-n2c(O)c(C=NC(CCS(C)=O)C(=O)O)c(=O)[nH]c2=S)cc1 (configuration not stated)	8%	?	?	1	-7%	/	/
Cc1cc(C=C2C(=O)NC(=O)NC2=O)c(C)n1-c1cccnc1	-1%	-4%	?	-58*	-30%	/	/
Cc1cc(C)cc(NC(=O)CN2C(=O)CN=C(c3ccccc3)c3cc(Cl)ccc32)c1	/	-7%	/	/	/	/	/
C=CCN1C(=O)/C(=C/c2cc(C)n(-c3cccnc3)c2C)C(=O)NC1=S	1%	-4%	1.5µM*	-67*	?	/	/
Cn1cccc1/C=C1\C(=O)NC(=O)N(Cc2ccco2)C1=O	0%	-16%	24µM*	-80*	40µM*	19µM*	8.6µM*	TO displacement=-8%
CCCOc1ccccc1OCC(=O)N1CCN(CC(=O)N2CCOCC2)CC1	/	8%	-17%	-15	7%	/	/
O=C1NC(=O)N(Cc2ccccc2)C(=O)/C1=C/N1CCCc2ccccc21	6%	-10%	27µM*	-23	-20%	/	/
CCc1ccc(N2C(=O)NC(=O)/C(=C/c3ccsc3)C2=O)cc1	3%	/	/	/	/	/	/
SMILES	USP2a block	USP1 inh	PLK1 PBD inh	PI5P4Ka inh	WRN helicase inh-1	WRN helicase inh-2	BLM counter	others
O=C1NC(=O)N(Cc2ccco2)C(=O)/C1=C/C=C/c1ccco1	?	-12%	1.2µM*	-83*	20µM*	11µM*	6.1µM*	TO displacement=-7%
O=C(N/N=C/c1c(O)n(-c2ccccc2)c(=S)[nH]c1=O)c1ccccc1	1%	1%	1%	-54*	-12%	/	/
CCCCNC(=O)c1c(N)n(CCCOC)c2nc3ccccc3nc12	-1%	11µM*	-3%	/	-8%	/	/
COc1ccc(N2C(=O)NC(=O)/C(=C/c3cccc(OC(=O)c4cccs4)c3)C2=O)cc1Cl	-1%	-16%	19µM*	?	?	/	/
COCCCn1c(N)c(C(=O)OCCOC)c2nc3ccccc3nc21	-1%	-7%	-10%	5	-7%	/	/
O=C(COc1ccccc1F)N1CCN(CCN2C(=O)c3cccc4cccc(c34)C2=O)CC1	0%	-6%	1%	5	0%	/	/
CC(=NCC1CCCO1)c1c(O)n(-c2ccccc2C)c(=O)[nH]c1=O (configuration not stated)	0%	-11%	-4%	6	9%	/	/
O=C1NC(=O)N(Cc2ccccc2)C(=O)/C1=C\C=C\c1ccco1	2%	-5%	110%	-62*	50µM*	/	/
CCN(CCCl)c1cc(CN(C)C)cc(NC(=O)c2ccc(C(=O)Nc3cc(CN(C)C)cc(N(CC)CCCl)c3)cc2)c1	/	-15%	-3%	?	?	22µM*	?	TO displacement=-18%
CN1C(=O)C(=Cc2cn(CC(=O)N3CCCC3)c3ccccc23)C(=O)N(C)C1=O	4%	-14%	27µM*	1	-2%	/	/
O=C1C2CCN(CC2)C12CC2c1ccc(C(F)(F)F)cc1 (configuration not stated)	0%	-26%	-5%	-4	3%	/	/
COc1cccc(OC)c1-c1nn2c(-c3n[nH]c4c3CCC4)nnc2s1	/	/	/	/	/	?	?	TO displacement=?

Bioassay records: PubChem BioAssay, National Center for Advancing Translational Sciences (NCATS)
